Source: PubChem BioAssay (NCATS)
Records with an inconclusive call do not appear. A call without a number means that no potency is given here. The source made the active and inactive calls. The call rests on the fitted dose curve; in most records, active means well fitted curve in the direction sought with a large enough effect; inconclusive means small, poorly fitted or top-dose-only effect, or another doubt; inactive means no such curve, though single readings can be large; an effect the other way counts as inactive or inconclusive. Bridge positions count the residues as written; N and C are the ends. Square brackets hold non-standard residues; d marks the D form. Peptide text beside a SMILES is read from it. * marks the point of attachment. ξ: configuration not given here. ξDab(CH2SO3H) = NC(CCNCS(=O)(=O)O)C(=O)O; Heptanoyl(6-Me) = CC(C)CCCCC(=O)*; Orn = NCCC[CH](N)C(=O)O; Dab = NCC[CH](N)C(=O)O

Columns and labels:
[1] = S16 Schwann cell PMP22 intronic element firefly luciferase assay (AID 624032); further: nearly all actives have a fitted effect of over 30% in size
Method in brief: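 Rat S16 Schwann cells stably carrying firefly luciferase driven by a PMP22 intronic element, in 10% FBS, treated 24 h at 37 C. ONE-Glo luminescence normalized to PTC124 control and DMSO (0%); curves classed by r2, magnitude and activity.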

7G8 = assay: qHTS profiling for inhibitors of Plasmodium falciparum proliferation (AID 504749); further: nearly all actives have a fitted effect of over 60% in size; conditions: P. falciparum in erythrocytes, SYBR Green DNA, 72 h; series mostly up to 28.7 µM
Method in brief: (§1)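 SYBR Green fluorescence (ex 485 nm, em 535 nm) reports parasite DNA after 72 h compound exposure of infected red cells at 0.3% parasitemia, 2.5% hematocrit; signal normalized to 0.29 uM artemisinin and vehicle wells.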

C2A = assay: as above; conditions: P. falciparum in erythrocytes, SYBR Green DNA, 72 h; series mostly up to 28.7 µM
Method in brief: as §1

CP192 = assay: as above; conditions: P. falciparum in erythrocytes, SYBR Green DNA, 72 h; series mostly up to 28.7 µM
Method in brief: as §1

CP194 = assay: as above; conditions: P. falciparum in erythrocytes, SYBR Green DNA, 72 h; series mostly up to 28.7 µM
Method in brief: as §1

CP203 = assay: as above; conditions: P. falciparum in erythrocytes, SYBR Green DNA, 72 h; series mostly up to 28.7 µM
Method in brief: as §1

CP211 = assay: as above; conditions: P. falciparum in erythrocytes, SYBR Green DNA, 72 h; series mostly up to 28.7 µM
Method in brief: as §1

CP217 = assay: as above; conditions: P. falciparum in erythrocytes, SYBR Green DNA, 72 h; series mostly up to 28.7 µM
Method in brief: as §1

CP237 = assay: as above; conditions: P. falciparum in erythrocytes, SYBR Green DNA, 72 h; series mostly up to 28.7 µM
Method in brief: as §1

CP266 = assay: as above; conditions: P. falciparum in erythrocytes, SYBR Green DNA, 72 h; series mostly up to 28.7 µM
Method in brief: as §1

CP268 = assay: as above; conditions: P. falciparum in erythrocytes, SYBR Green DNA, 72 h; series mostly up to 28.7 µM
Method in brief: as §1

CP269 = assay: as above; conditions: P. falciparum in erythrocytes, SYBR Green DNA, 72 h; series mostly up to 28.7 µM
Method in brief: as §1

CP291 = assay: as above; conditions: P. falciparum in erythrocytes, SYBR Green DNA, 72 h; series mostly up to 28.7 µM
Method in brief: as §1

CP315 = assay: as above; conditions: P. falciparum in erythrocytes, SYBR Green DNA, 72 h; series mostly up to 28.7 µM
Method in brief: as §1

DIV30 = assay: as above; conditions: P. falciparum in erythrocytes, SYBR Green DNA, 72 h; series mostly up to 28.7 µM
Method in brief: as §1

JCK = assay: as above; conditions: P. falciparum in erythrocytes, SYBR Green DNA, 72 h; series mostly up to 28.7 µM
Method in brief: as §1

PC26 = assay: as above; conditions: P. falciparum in erythrocytes, SYBR Green DNA, 72 h; series mostly up to 28.7 µM
Method in brief: as §1

SC27B = assay: as above; conditions: P. falciparum in erythrocytes, SYBR Green DNA, 72 h; series mostly up to 28.7 µM
Method in brief: as §1

TAB109 = assay: as above; conditions: P. falciparum in erythrocytes, SYBR Green DNA, 72 h; series mostly up to 28.7 µM
Method in brief: as §1

CP329 = assay: as above; conditions: P. falciparum in erythrocytes, SYBR Green DNA, 72 h; series mostly up to 28.7 µM
Method in brief: as §1
Potency means the concentration at half of the fitted maximal effect.

SMILES	Potency [1]	Potency (7G8)	Potency (C2A)	Potency (CP192)	Potency (CP194)	Potency (CP203)	Potency (CP211)	Potency (CP217)	Potency (CP237)	Potency (CP266)	Potency (CP268)	Potency (CP269)	Potency (CP291)	Potency (CP315)	Potency (DIV30)	Potency (JCK)	Potency (PC26)	Potency (SC27B)	Potency (TAB109)	Potency (CP329)
Cn1cc(O)nc1NC(=O)Nc1cccc(Cl)c1	inactive	inactive	inactive	inactive	inactive	inactive	inactive	inactive	inactive	inactive	inactive	inactive	inactive	inactive	inactive	inactive	inactive	inactive	inactive	
CC(C)C(NC(=O)C(CC(=O)O)NC(=O)C(CCCCN)NC(=O)C(N)CCCN=C(N)N)C(=O)NC(Cc1ccc(O)cc1)C(=O)O (configuration not stated) (H-RKDVY-OH; configuration not given here)	inactive	inactive	inactive	inactive	inactive	inactive	inactive	inactive	inactive	inactive	inactive	inactive	inactive	inactive	inactive	inactive	inactive	inactive	inactive	inactive
CC(=O)OCC(=O)[C@@]1(O)CCC2C3CCC4=CC(=O)CC[C@]4(C)C3=CC[C@@]21C (some centres not stated)	inactive	inactive	inactive	inactive	inactive	inactive	inactive	inactive	inactive	inactive	inactive	inactive	inactive	inactive	inactive	inactive	inactive	inactive	inactive	inactive
CC1(C)C(/C=C/C=C/C=C/C=C2\N(CCCCS(=O)(=O)O)c3ccc4ccccc4c3C2(C)C)=[N+](CCCCS(=O)(=O)[O-])c2ccc3ccccc3c21	inactive	inactive	inactive	inactive	inactive	inactive	inactive		inactive	inactive	inactive	inactive	inactive	inactive	inactive	inactive	inactive	inactive	inactive	inactive
CC(C)CC(NC(=O)C(COC(C)(C)C)NC(=O)C(Cc1ccc(O)cc1)NC(=O)C(CO)NC(=O)C(Cc1c[nH]c2ccccc12)NC(=O)C(Cc1cnc[nH]1)NC(=O)C1CCC(=O)N1)C(=O)NC(CCCN=C(N)N)C(=O)N1CCCC1C(=O)NNC(N)=O (configuration not stated)	inactive	inactive	inactive	inactive	inactive	inactive	inactive	inactive	inactive	inactive	inactive	inactive	inactive	inactive	inactive	inactive	inactive	inactive	inactive	inactive
CC(C)CC1NC(=O)C(CCCN)NC(=O)C(C(C)C)NC(=O)C2CCCN2C(=O)C(Cc2ccccc2)NC(=O)C(CC(C)C)NC(=O)C(CCCN)NC(=O)C(C(C)C)NC(=O)C2CCCN2C(=O)C(Cc2ccccc2)NC1=O (configuration not stated) (cyclo(FPV[Orn]LFPV[Orn]L); configuration not given here)	642 nM (active)	0.0003 µM (active)	2.5 nM (active)	0.0017 µM (active)	1.3 nM (active)	1.3 nM (active)	1.3 nM (active)	2.2 nM (active)	0.9 nM (active)	1.9 nM (active)	13.5 nM (active)	1.3 nM (active)	0.4 nM (active)	1.7 nM (active)	0.4 nM (active)	0.0562 µM (active)	0.0011 µM (active)	6.3 nM (active)	1.1 nM (active)	1.9 nM (active)
C=CC1=C(C(=O)O)N2C(=O)[C@@H](NC(=O)C(N=O)c3csc(N)n3)[C@H]2SC1 (some centres not stated)	inactive	inactive	inactive	inactive	inactive	inactive	inactive	inactive	inactive	inactive	inactive	inactive	inactive	inactive	inactive	inactive	inactive	inactive	inactive	inactive
O=C(OCC1OC(OC(=O)c2cc(O)c(O)c(OC(=O)c3cc(O)c(O)c(O)c3)c2)[C@@H](OC(=O)c2cc(O)c(O)c(OC(=O)c3cc(O)c(O)c(O)c3)c2)C(OC(=O)c2cc(O)c(O)c(OC(=O)c3cc(O)c(O)c(O)c3)c2)C1OC(=O)c1cc(O)c(O)c(OC(=O)c2cc(O)c(O)c(O)c2)c1)c1cc(O)c(O)c(OC(=O)c2cc(O)c(O)c(O)c2)c1 (some centres not stated)		2 µM (active)	2820 nM (active)	7.57 µM (active)	3790 nM (active)	4260 nM (active)	4780 nM (active)	3550 nM (active)	2510 nM (active)	3790 nM (active)	3380 nM (active)	1900 nM (active)		5360 nM (active)	5360 nM (active)	10 µM (active)	7.57 µM (active)	3160 nM (active)	2820 nM (active)	4260 nM (active)
CCC(C)C1NC(=O)C(CCNCS(=O)(=O)O)NC(=O)C(NC(=O)C(CCNCS(=O)(=O)O)NC(=O)C(NC(=O)C(CCNCS(=O)(=O)O)NC(=O)CCCCC(C)C)C(C)O)CCNC(=O)C(C(C)O)NC(=O)C(CCNCS(=O)(=O)O)NC(=O)C(CCNCS(=O)(=O)O)NC(=O)C(C(C)CC)NC1=O (configuration not stated) ({Heptanoyl(6-Me)}-[ξDab(CH2SO3H)]T[ξDab(CH2SO3H)][Dab][ξDab(CH2SO3H)]II[ξDab(CH2SO3H)][ξDab(CH2SO3H)]T; lactam 4-C; configuration not given here)	inactive	inactive	inactive	inactive	inactive	inactive	inactive	inactive	inactive	inactive	inactive	inactive	inactive	inactive	inactive	inactive	inactive	inactive	inactive	inactive
CCC(C)C1NC(=O)C(Cc2ccc(O)cc2)NC(=O)C(N)CSSCC(C(=O)N2CCCC2C(=O)NC(CC(C)C)C(=O)NCC(N)=O)NC(=O)C(CC(N)=O)NC(=O)C(CCC(N)=O)NC1=O (configuration not stated)	inactive	inactive	inactive	inactive	inactive	inactive	inactive	inactive	inactive	inactive	inactive	inactive	inactive	inactive	inactive	inactive	inactive	inactive	inactive	inactive
O=C1/C(=C\c2cccs2)CCC/C1=C/c1cccs1	inactive		inactive	inactive	inactive	inactive	inactive	inactive	inactive	inactive	inactive	inactive	inactive	inactive	inactive	inactive	inactive	inactive	inactive	inactive
CCC(Oc1ccccc1)C(=O)NC1C(=O)N2C1SC(C)(C)C2C(=O)O (configuration not stated)	inactive	inactive	inactive		inactive	inactive	inactive	inactive	inactive	inactive	inactive	inactive	inactive	inactive	inactive	inactive	inactive	inactive	inactive	inactive
CNCC(=O)NC(CCCN=C(N)N)C(=O)NC(C(=O)NC(Cc1ccc(O)cc1)C(=O)NC(C(=O)NC(Cc1cnc[nH]1)C(=O)N1CCCC1C(=O)NC(C)C(=O)O)C(C)C)C(C)C (configuration not stated)	inactive	inactive	inactive	inactive	inactive	inactive	inactive	inactive	inactive	inactive	inactive	inactive	inactive	inactive	inactive	inactive	inactive	inactive	inactive	inactive
O=C(O)c1ccccc1-c1c2cc(Br)c(=O)c(Br)c-2oc2c(Br)c(O)c(Br)cc12	inactive	inactive	inactive	inactive	inactive	inactive	inactive	inactive	inactive		inactive	inactive	inactive	inactive	inactive	inactive	inactive	inactive	inactive	inactive
NC(=O)CCC1NC(=O)C(Cc2ccccc2)NC(=O)C(Cc2ccc(O)cc2)NC(=O)CCSSCC(C(=O)N2CCCC2C(=O)NC(CCCN=C(N)N)C(=O)NCC(N)=O)NC(=O)C(CC(N)=O)NC1=O (configuration not stated)	inactive	inactive	inactive	inactive	inactive	inactive	inactive	inactive	inactive	inactive	inactive	inactive	inactive	inactive	inactive	inactive	inactive	inactive	inactive	inactive
COc1ccc(-c2nc3ccc(C4=C(C)CC(=O)NN4)cc3[nH]2)cc1	inactive	8.91 µM (active)		inactive				inactive		inactive			inactive	inactive		inactive				inactive
